# High-throughput results deposited in PubChem BioAssay by Sanford-Burnham Center for Chemical Genomics.
# Shown are actives, neighbours in structure and some others; about 3% of the full set was active somewhere.
# SENP6 block: SENP6 protease inhibitors, primary screen, biochemical, luminescence, uHTS | Sentrin-specific protease 6 (Homo sapiens), Q9GZR1 | Recombinant SENP6 catalytic domain, aminoluciferin luminescence | inhibition, % at 10 µM | 330,000 tested, 1.8% active | AID 2599, 2010;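 active = inhibition above about 50% at the single tested dose, limit read from the data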;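 note: plate controls were DMSO wells with enzyme for no effect and DMSO wells lacking enzyme for full effect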
# SENP7 block: SENP7 protease inhibitors, primary screen, biochemical, luminescence, uHTS; inhibition, % at 5 µM; recombinant SENP7, Z-RLRGG-aminoluciferin luminescence, 40 min; Sentrin-specific protease 7 (Homo sapiens), Q9BQF6; 330,000 tested, 1.5% active;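 active = inhibition above about 50% at the single test dose, limit read from the data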;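 note: plate controls were DMSO with enzyme for no effect and no enzyme buffer wells for full effect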
# Target sequence (Q9BQF6 706-1050 limits assumed): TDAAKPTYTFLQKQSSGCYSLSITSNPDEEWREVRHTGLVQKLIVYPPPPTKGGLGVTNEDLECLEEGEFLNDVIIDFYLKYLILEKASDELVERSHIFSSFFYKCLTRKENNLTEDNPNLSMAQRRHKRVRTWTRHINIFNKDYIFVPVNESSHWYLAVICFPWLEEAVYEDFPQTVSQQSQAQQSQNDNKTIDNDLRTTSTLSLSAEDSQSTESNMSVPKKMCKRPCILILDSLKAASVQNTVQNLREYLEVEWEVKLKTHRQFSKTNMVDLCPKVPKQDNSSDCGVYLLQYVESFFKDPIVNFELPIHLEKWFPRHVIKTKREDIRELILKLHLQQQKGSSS
# SENP8 block-1: human SENP8 protease inhibitors, primary screen, biochemical, fluorescence, Nedd8 protein substrate, uHTS. Sentrin-specific protease 8 (Homo sapiens), Q96LD8. recombinant SENP8. inhibition, % at 20 µM. 360,000 tested, 0.64% active. AID 602440, 2012; in the data active = inhibition mostly above about 40%, no sharp cut-off; inactive = mostly below about 27%
# TRAIL sens C8: viability loss with TRAIL in NB7+C8 cells, primary screen, TRAIL sensitizer project, cell-based, ATPlite luminescence; inhibition (viability loss, TRAIL sensitization), % at 10 µM; 360,000 tested, 1% active; AID 624354, 2012;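 active = compounds causing at least 50% loss of cell viability in the single-dose screen, relative to plate controls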
# SENP8 block-2: SENP8 protease inhibitors, primary screen, biochemical, luminescence; purified SENP8, Z-RLRGG-aminoluciferin cleavage; 330,000 tested, 1.2% active; Sentrin-specific protease 8 (Homo sapiens), Q96LD8; inhibition, % at 10 µM; in the data active = inhibition above about 50%
# PPC-1+TRAIL kill: compounds killing PPC-1 cancer cells with TRAIL present, primary screen, TRAIL potentiator project, ATPLite luminescence, uHTS; 220,000 tested, 0.41% active; cell killing (% activity), % at 4 µM or 5 µM; AID 1443, 2008; PPC-1 cells + TRAIL, ATPLite viability luminescence;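 active = cell killing above 50% in the first pass at 4 µM, then a duplicate retest at 5 µM averaging 50% or more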;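 note: plate controls were cells with TRAIL plus DMSO for no effect and medium-only wells lacking cells for full effect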
# SENP8 confirm: SENP8 protease inhibitors, retest, confirmation, biochemical, luminescence, single concentration. shares compounds with SENP7 block. Recombinant SENP8, Z-RLRGG-aminoluciferin luminescence, 60 min. inhibition, % at 12.5 µM. 6,200 tested, 40% active. AID 488912, 2010;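 active = mean inhibition across replicates above about 50%, limit read from the data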
# SENP6 conf: SENP6 protease inhibitors, confirmation, biochemical, luminescence, single concentration; shares compounds with SENP7 block; inhibition, % at 12.5 µM; recombinant SENP6, Z-RLRGG-aminoluciferin luminescence; 6,200 tested, 58% active
# SENP7 confirm: SENP7 protease inhibitors, retest, confirmation, biochemical, luminescence, single concentration | shares compounds with SENP7 block | recombinant SENP7, Z-RLRGG-aminoluciferin luminescence, 40 min | inhibition, % at 12.5 µM | 6,200 tested, 69% active
# Casp3 SENP sel: caspase-3 protease inhibitors, confirmation, selectivity assay for SENP inhibitor project, biochemical, single concentration | 6,200 tested, 60% active | shares compounds with SENP7 block | inhibition, % at 12.5 µM | purified caspase-3, Z-DEVD-aminoluciferin luminescence, 60 min | AID 488918, 2010;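 active = mean inhibition above about 50%, limit read from the data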;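 note: plate controls were enzyme with DMSO for no effect and wells without caspase-3 for full effect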
# Target sequence (P42574 28-227 limits assumed): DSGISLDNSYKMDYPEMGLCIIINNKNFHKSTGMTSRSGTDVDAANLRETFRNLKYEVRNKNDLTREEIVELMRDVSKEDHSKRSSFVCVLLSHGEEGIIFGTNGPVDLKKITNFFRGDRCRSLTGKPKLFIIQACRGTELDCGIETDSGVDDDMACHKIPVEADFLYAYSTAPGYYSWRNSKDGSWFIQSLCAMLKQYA
# SENP luc ctr: interferes with luciferase luminescence in SENP counter-screen | shares compounds with SENP7 block | 6,200 tested, 39% active | Pre-incubated SENP8/Z-RLRGG-aminoluciferin, luciferase luminescence interference | inhibition, % at 12.5 µM | AID 488919;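 active = mean inhibition above about 50% when retested at one dose, limit read from the data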;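 note: plate controls were DMSO wells with completed reaction for no effect and substrate without enzyme for full effect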
# Active calls of the source: *; i = inactive; . = not tested or not shown.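 Rule for the calls, unless noted: active = mean inhibition above about 50% in the one-dose retest (limit read from the data); inactive = the rest.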
SMILES,SENP6 block,SENP7 block,SENP8 block-1,TRAIL sens C8,SENP8 block-2,PPC-1+TRAIL kill,SENP8 confirm,SENP6 conf,SENP7 confirm,Casp3 SENP sel,SENP luc ctr
c1ccc(C2=NNC(c3ccccn3)=NN2)nc1,77.7*,30.1,25.0,5.9,74.1*,.,3.0,88.9*,100.4*,96.2*,75.2*
Cc1ccc(C#CC[N+](C)(C)CC#Cc2ccccc2)cc1,-7.0,-12.7,-25.2,9.4,-12.0,6.2,.,.,.,.,.
CC(C)CNS(=O)(=O)c1ccc(S(=O)(=O)N2CCN(C3CCCC3)CC2)cc1,15.5,-13.3,0.0,5.0,4.8,.,.,.,.,.,.
COc1cc(OC)cc(C(=O)O/N=C(\N)c2ccccn2)c1,-4.2,-2.5,7.6,31.2,-1.6,10.2,.,.,.,.,.
O=C(NC(=S)Nc1cccnc1Cl)c1ccc(Cl)cc1,66.8*,46.4,-4.8,4.8,45.5,.,25.3,23.0,45.9,48.0,53.3*
COc1cccc(C(=O)Nc2ccc3ccccc3c2)c1,88.5*,91.4*,10.5,47.5,86.4*,.,-22.1,86.2*,99.0*,73.0*,84.5*
Cc1cc(C(=O)Nc2ccc(Cl)cc2)c(C)n1Cc1cccs1,22.7,-9.1,-12.2,43.0,8.4,46.1,.,.,.,.,.
O=C(NCCCN1CCCC1=O)c1cc2nc(-c3ccco3)cc(C(F)(F)F)n2n1,-8.0,7.8,-310.8,2.2,6.5,.,.,.,.,.,.
O=c1c(-c2ccc(Cl)cc2)c[nH]n1-c1ccccc1,54.4*,5.6,-5.9,24.1,42.3,.,22.3,38.2,48.3,65.8*,7.0
Nc1ccc(Oc2ccc([N+](=O)[O-])cc2[N+](=O)[O-])cc1,-19.6,-18.1,25.1,-4.1,-6.2,26.7,.,.,.,.,.
COc1ccc(C(=O)N=c2sc3c(C)ccc(OC)c3n2C)cc1OC,83.9*,89.4*,-446.4,12.7,75.7*,4.7,4.8,13.9,15.4,8.8,16.2
Cc1ccc(-c2cnc3c(Cl)c(C)nn3c2)cc1,65.4*,93.6*,4.1,44.2,68.2*,22.0,68.6*,70.4*,74.9*,80.1*,45.3
c1ccc(-c2ccc(C(c3ccccc3)n3ccnc3)cc2)cc1 (centres undefined),.,.,12.0,11.8,.,5.5,.,.,.,.,.
Cc1nc(C2COc3ccccc3O2)sc1C(=O)O (centres undefined),88.0*,79.8*,3.1,-0.3,83.5*,12.2,89.9*,90.6*,99.4*,96.7*,88.1*
COc1ccccc1/C=N/Nc1cc(C)nc2ccc(C)cc12,2.0,3.5,-298.3,2.4,-15.9,.,.,.,.,.,.
CCCc1[nH]n(-c2nc3ccccc3s2)c(=O)c1C=NCCCN(CC)CC,68.3*,39.8,13.1,9.4,41.8,-13.4,48.7,21.8,33.1,60.4*,57.3*
O=C(Nc1cccc(O)c1)c1ccc(C(F)(F)F)cc1,74.3*,72.2*,8.4,33.7,66.9*,15.5,68.3*,70.0*,92.4*,71.6*,63.6*
COc1ccc(C(=O)Nc2ccc3ccccc3c2)cc1,87.9*,96.2*,6.2,68.5*,85.7*,.,4.7,83.9*,99.5*,80.4*,31.6
Cc1ccc(C(=O)NC2CCc3ccccc3C2=O)cc1 (centres undefined),-18.7,17.0,-62.2,27.3,-10.0,29.7,.,.,.,.,.
O=C(Cc1ccc(Cl)cc1)c1ccc(O)cc1,51.0*,5.2,22.8,-12.4,41.6,-8.8,54.9*,49.5,78.7*,46.5,63.3*
Cc1ccc(NC(=S)Nc2cccc3ccccc23)cc1,80.7*,17.3,-463.4,12.6,35.8,.,4.8,-1.6,1.6,3.9,9.8
CCOc1ccc(CCNC(=O)Cn2ncn3nc(-c4ccc(OC)cc4)cc3c2=O)cc1,-7.9,0.8,-19.0,13.9,-1.3,.,.,.,.,.,.
CCOC(=O)c1cc2ccc(OC(=O)c3ccco3)cc2oc1=O,56.1*,63.1*,-307.8,0.5,35.9,24.5,55.1*,60.9*,86.9*,89.2*,56.4*
O=C(O)CCn1nc(-c2ccc(F)cc2)cc(Cc2ccccc2)c1=O,11.2,-0.2,8.2,-1.2,8.2,.,.,.,.,.,.
CNC(=O)COC(=O)c1cc(F)c(F)cc1Cl,0.5,7.5,23.8,0.4,0.5,11.7,.,.,.,.,.
SMILES,SENP6 block,SENP7 block,SENP8 block-1,TRAIL sens C8,SENP8 block-2,PPC-1+TRAIL kill,SENP8 confirm,SENP6 conf,SENP7 confirm,Casp3 SENP sel,SENP luc ctr
CCC(CC)c1nnc(NC(=O)c2ccc3c(c2)OCO3)s1,14.4,2.0,-1.1,1.9,-0.1,.,.,.,.,.,.
COc1ccc(C)cc1S(=O)(=O)N1CCCC(C(=O)N2CCN(c3ccccc3)CC2)C1 (centres undefined),6.3,-2.1,24.5,-6.1,2.9,.,.,.,.,.,.
O=C(Nc1ccc(-c2nc3ccccc3[nH]2)cc1)C1CCCO1 (centres undefined),87.2*,93.2*,-94.8,73.0*,87.7*,20.9,92.4*,92.5*,99.3*,96.2*,78.7*
Cc1ccccc1NC(=O)c1cc2ccccn2n1,-4.8,66.8*,-0.3,27.7,61.7*,44.7,71.9*,70.2*,88.9*,86.8*,73.5*
CC(C)COc1ccc(-c2nnc(-c3ccncc3)o2)cc1,65.7*,56.6*,-315.7,12.2,26.9,13.7,25.0,31.4,41.4,46.5,30.0
CCN(CC)c1ccc(C=C2SC(=S)NC2=O)cc1,.,.,38.5,16.6,.,.,.,.,.,.,.
